# Reference: the supplement of paper PMC11018630
# Counter-ions that a name gives are not always drawn. ± gives the standard deviation of the averaged measurements. The full ranking holds about 1,100 compounds; the median of “day of extracellular matrix detachment from plate” is about 16, and the lowest 2% start at about 10. The entries come from a sample that favours the lowest values as a whole.
# System: RDEB dermal fibroblasts EB71
# Test: day of extracellular matrix detachment from plate (days); higher = delayed detachment (less fibrotic matrix)
# Details: compound concentration: 10 uM
row,Compound,day of extracellular matrix detachment from plate
1,Cc1cccc(-c2nn3c(c2-c2ccnc4ccc(C(N)=O)cc24)CCC3)n1,29.5 ± 9.2
2,CCN(CCCc1ccccc1)CCCc1ccccc1 [Alverine Citrate],18
3,C=CCc1cc(OC)c(O)c(C(=O)NCCO)c1 [Alibendol],15.7 ± 6.3
4,Nc1ccc(/N=N/c2ccccc2)c(N)n1 [Phenazopyridine HCl],13
5,C[C@@H](NCCCc1cccc(C(F)(F)F)c1)c1cccc2ccccc12 [Cinacalcet HCl],12.3 ± 1.1
6,NS(=O)(=O)c1ccc(C(=O)O)cc1 [Carzenide],12.3 ± 2.3
7,CC[C@H](C)C(=O)O[C@H]1C[C@H](O)C=C2C=C[C@H](C)[C@H](CC[C@@H](O)C[C@@H](O)CC(=O)O)[C@H]21 [Pravastatin sodium],20 ± 1.7
8,O=C(NC(Cc1cc(=O)[nH]c2ccccc12)C(=O)O)c1ccc(Cl)cc1 (configuration not stated) [Rebamipide],15.7 ± 6.3
9,CC1(C)[C@@H](OC(=O)CCC(=O)O)CC[C@]2(C)[C@H]3C(=O)C=C4[C@@H]5C[C@@](C)(C(=O)O)CC[C@]5(C)CC[C@@]4(C)[C@]3(C)CC[C@@H]12 [Carbenoxolone Sodium],13
10,CC[C@H](C)C[C@H](C)CCCCCCCCC(=O)N[C@H]1C[C@@H](O)[C@@H](NCCN)NC(=O)[C@@H]2[C@@H](O)CCN2C(=O)[C@H]([C@H](O)CCN)NC(=O)[C@H]([C@H](O)[C@@H](O)c2ccc(O)cc2)NC(=O)[C@@H]2C[C@@H](O)CN2C(=O)[C@H]([C@@H](C)O)NC1=O [Caspofungin Acetate],18
11,CC(CCc1ccc(O)cc1)NCC(O)c1ccc(O)cc1 (configuration not stated) [Ractopamine HCl],13
12,N#CC[C@H](C1CCCC1)n1cc(-c2ncnc3[nH]ccc23)cn1,16
13,Cc1cn(-c2cc(NC(=O)c3ccc(C)c(Nc4nccc(-c5cccnc5)n4)c3)cc(C(F)(F)F)c2)cn1 [Nilotinib (AMN-107)],30.5 ± 6
14,O=c1oc2c(O)c(O)cc3c(=O)oc4c(O)c(O)cc1c4c23 [Ellagic acid],10.3 ± 1.1
15,CO/N=C(\C(=O)N[C@@H]1C(=O)N2C(C(=O)O)=C(CSc3nnnn3C)CS[C@H]12)c1csc(N)n1 [Cefmenoxime hydrochloride],18 ± 1.4
16,CCN1CCN(C(=O)N[C@@H](C(=O)N[C@@H]2C(=O)N3[C@@H]2SC(C)(C)[C@@H]3C(=O)O)c2ccccc2)C(=O)C1=O [Piperacillin Sodium],13
17,CCN1CCN(C(=O)N[C@@H](C(=O)N[C@@H]2C(=O)N3C(C(=O)O)=C(CSc4nnnn4C)CS[C@H]23)c2ccc(O)cc2)C(=O)C1=O [Cefoperazone],10.3 ± 1.1
